Experimental data taken from PubChem BioAssay AID540276 (National Center for Advancing Translational Sciences (NCATS), 2011).
Where “and” joins values, the source holds several entries; their conditions need not be identical. Identical values can stand only once. Hit rate of the full screen: of about 300,000 compounds, about 5,400 (1.8%) were called active. Entries that show only a call come without a potency. Roughly 28% stayed inconclusive and do not appear here. Calls come from the whole dose curve; tested in HEK293 cells. The full list was thinned out, with actives kept by preference.

Test: qHTS for inhibitors of binding or entry into cells for Marburg Virus
Details: Marburg virus pseudotyped entry inhibition, cell reporter; series mostly up to 37.8 µM
Potency is the fitted concentration of half-maximal effect.

Row | SMILES | Potency
1 | COc1ccc(CCNC(=O)c2c(C)nn(-c3ccccc3)c2Cl)cc1 | inactive
2 | CC[C@]1(O)C(=O)OCc2c1cc1n(c2=O)Cc2cc3ccccc3nc2-1 | 0.0251 µM (active)
3 | O=C(/C=C/c1ccc(F)cc1)NCCNC(=O)/C=C/c1ccc(F)cc1 | inactive
4 | CN1CCC[C@@H]1CCO[C@](C)(c1ccccc1)c1ccc(Cl)cc1 | 9.2 µM (active)
5 | Cc1ccc(NS(=O)(=O)c2cccs2)cc1S(=O)(=O)N1CCCCCC1 | 10 µM (active)
6 | COc1cc(/C=N/NC(=O)Nc2ccccc2)ccc1OCCOc1ccccc1C | 2.31 µM (active)
7 | Cc1cc(Cl)ccc1OCC(=O)N(Cc1ccc(N(C)C)cc1)C1CCS(=O)(=O)C1 (stereo unspecified) | inactive
8 | OC1CCCN(c2ncnc3c2nnn3Cc2c(F)cccc2Cl)C1 (stereo unspecified) | 10 µM (active)
9 | CN(C)C(=O)CCc1ccc2c3c([nH]c2c1)[C@]1(CCC2CCCC2)[C@@H](C(=O)N2CCOCC2)C[C@H](CC(=O)NCc2ccco2)C(=O)N1CC3 | inactive
10 | COc1c(O)ccc2c1-c1c3c(cc4c1C(C2)N(C)CC4)OCO3 (stereo unspecified) | inactive
11 | Cc1nc2ccccc2c(C(=O)O)c1-c1ccccn1 | inactive
12 | Cc1cccc(C=CC(=O)c2ccc(Cl)cc2)c1 | inactive
13 | Cc1cccc(NC(=O)C2CCN(C(=O)NC3CCCCC3)CC2)c1 | inactive
14 | CC(=O)c1cc2c(cc1NC(=O)CN1CCCCCC1)OCO2 | inactive
15 | CC(=O)C1=C(C)NC(C)=C(C(C)=O)C1c1cn(-c2ccccc2)nc1-c1cccs1 | inactive
16 | C[N+](C)(CCCCCC[N+](C)(C)CCCN1C(=O)c2cccc3cccc(c23)C1=O)CCCN1C(=O)c2cccc3cccc(c23)C1=O | 5.01 µM (active)
17 | Cc1cc(S(=O)(=O)NCC(C)C)ccc1OCC(=O)NC1CC1 | inactive
18 | COC(=O)c1ccc(CNC(=O)c2ccc3oc(C(C)C)nc3c2)cc1 | inactive
19 | CC(C)CC1(C)NC(=O)N(CC(=O)Nc2ccc3c(c2)OCCO3)C1=O (stereo unspecified) | inactive
20 | COC1=CC(=O)OC(C)(c2ccccc2)C1 (stereo unspecified) | inactive
21 | COc1cccc(NC(=O)C/C(C)=N/NC(=O)C2CCCCC2)c1 | inactive
22 | CCc1ccccc1NC(=S)N(CCN1CCCCCC1)Cc1ccco1 | inactive

Row | SMILES | Potency
23 | CSc1nc(-c2ccccc2)nc(C(Cl)Cl)n1 | 3.55 µM (active)
24 | O=C(NC(Nc1nc2ccc([N+](=O)[O-])cc2s1)(C(F)(F)F)C(F)(F)F)c1ccccc1 | 0.517 µM (active)
25 | N#Cc1cc([N+](=O)[O-])ccc1NC(=O)COC(=O)c1cnccn1 | inactive
26 | CCOC(=O)C1CCN(S(=O)(=O)c2ccc3c(c2)N(C(C)=O)CCO3)CC1 | inactive
27 | CCOc1ccccc1-c1nc(CN2CCC(C(=O)N3CCOCC3)CC2)c(C)o1 | inactive
28 | CCOc1ccc(C(=O)Nc2c3c(nn2-c2ccccc2)CS(=O)(=O)C3)cc1 | inactive
29 | Cc1ccc(/C=C2\CCn3c2nc2cc(C(=O)O)ccc2c3=O)c(C)c1 | inactive
30 | COCCOC(=O)C1=C(C)NC(=O)NC1c1cc2c(cc1Br)OCO2 (stereo unspecified) | inactive
31 | O=C(NNc1ccccc1Cl)C(O)(c1cccc(C(F)(F)F)c1)c1cccc(C(F)(F)F)c1 | 18.4 µM (active)
32 | O=C(c1ccc2c(c1)N(Cc1ccc(F)cc1)C(=O)c1ccccc1S2(=O)=O)N1CCN(c2ccccn2)CC1 | 5.01 µM (active) and 3.16 µM (active)
33 | CCCc1cc(=O)[nH]c(SCC(=O)Nc2ccc(S(=O)(=O)N3CCCC3)cc2)n1 | inactive
34 | Cc1ccc(C)c(N2CCN(C(=O)CCc3nc(-c4cccc(C(F)(F)F)c4)no3)CC2)c1 | inactive
35 | COc1ccccc1CNC(=O)c1ccc(SC)cc1OC | inactive
36 | Cn1c(Cc2cccs2)nnc1SCC(=O)Nc1ccccc1 | inactive
37 | Cc1c(NC(=O)Nc2cccc([N+](=O)[O-])c2)c(=O)n(-c2ccccc2)n1C | inactive
38 | Cn1c(SCC(=O)Nc2cccc(NC(=O)c3cccs3)c2)nnc1-c1ccncc1 | 12.6 µM (active)
39 | Cc1ccc(CNC(=O)C(=O)c2cn(CC(=O)N3CCCC3)c3ccccc23)cc1 | inactive
40 | CN(C(=O)CC1C(=O)NCCN1Cc1ccc2ccccc2c1)C1CCOCC1 (stereo unspecified) | inactive
41 | Cc1ccc(NC(=O)NC(C)c2c(-n3cccc3)sc(C)c2C)c(C)c1 (stereo unspecified) | 11.2 µM (active)
42 | COc1ccc2[nH]c3nc(SCC(=O)NC4CC4)nnc3c2c1 | inactive
43 | O=C(NNS(=O)(=O)c1ccc(F)cc1)c1ccc([N+](=O)[O-])cc1Cl | inactive
44 | CCOc1ccc(CCNC(=O)COC(=O)c2c(OC)cccc2OC)cc1OCC | inactive

Row | SMILES | Potency
45 | C=C(C)C(=O)Nc1cccc(C(C)=O)c1 | inactive
46 | COC1C(CO)OC(n2cnc3c(=S)nc(N)[nH]c32)C1O (stereo unspecified) | inactive
47 | CCOc1ccc(C(=O)NCC(=O)N2CCCCCCC2)cc1OCC | inactive
48 | COc1cccc(/C=N/Nc2cc(C)nc(-c3ccccc3O)n2)c1O | 5.62 µM (active)
49 | Cc1ccc(S(=O)(=O)C(C#N)c2nc3ccccc3nc2N2CCCC2)cc1C (stereo unspecified) | inactive
50 | CC1CCCCC1NC(=O)c1cn(C)c2ccc(S(=O)(=O)N3CCOCC3)cc2c1=O (stereo unspecified) | inactive
51 | COc1ccc(CCn2nnnc2C(c2ccccc2)N2CCN(C)CC2)cc1OC (stereo unspecified) | inactive
52 | COc1ccc(CNC(=O)C2CCN(C(=O)c3ccco3)CC2)cc1 | inactive
53 | c1ccc(-c2ccccc2OCCN2CCCCC2)cc1 | 14.6 µM (active)
54 | CCOc1ccc(CCNC(=O)Cn2nc(CC)n3c(cc4sc(CC)cc43)c2=O)cc1OCC | inactive
55 | Cc1ccc(S(=O)(=O)c2cc3c(=O)n4cccc(C)c4nc3n(CCc3ccccc3)c2=N)cc1C | inactive
56 | CC(Oc1ccc(Br)cc1)C(=O)NCC(c1ccco1)N1CCCCC1 (stereo unspecified) | inactive
57 | O=C(COC(=O)c1ccc(F)cc1)Nc1nc2ccc([N+](=O)[O-])cc2s1 | inactive
58 | C/C(=C\C(=O)c1ccc(Br)cc1)N1CCCCC1 | inactive
59 | Cc1nc(/N=C(\N)NC(=O)NC2CCCCC2)nc2ccccc12 | 7.94 µM (active)
60 | O=C(CCCCCNC(=O)c1ccccc1)N/N=C/c1ccccc1 | inactive
61 | COc1ccc(OC)c(C(c2nnnn2C(C)(C)C)N2CCc3ccccc3C2)c1 (stereo unspecified) | 12.6 µM (active)
62 | CC(C)NC(=O)c1ccc(Cl)cc1Cl | inactive
63 | Cc1cc(C(=O)NNC(=O)c2cccc(S(=O)(=O)N3CCOCC3)c2)c2ccccc2n1 | inactive
64 | Cc1cccc(-n2nc3c(c2NC(=O)c2cc4ccccc4o2)CS(=O)(=O)C3)c1 | inactive
65 | S=C(NCCc1ccccc1)Nc1ccccc1 | inactive
66 | Cc1ccccc1N1CCN(C(=O)c2cccnc2)CC1 | inactive

Row | SMILES | Potency
67 | O=C(Nc1ccc(S(=O)(=O)Nc2ccccn2)cc1)c1ccccc1 | inactive
68 | COc1ccc(C)cc1NC(=O)CSc1nnc2ccc(-c3ccccn3)nn12 | inactive
69 | CC(CC(=O)Nc1ccc(F)cc1F)S(=O)(=O)c1ccc2c(c1)NC(=O)CO2 (stereo unspecified) | inactive
70 | COc1ccc(-c2csc(NC(=O)c3ccc(N4C(=O)CCC4=O)cc3)n2)cc1OC | inactive
71 | COc1cccc2c1C(=O)c1c(O)c3c(c(O)c1C2=O)CC(O)(C(C)=NNC(=O)c1ccc(Cl)c(Cl)c1)CC3OC1CC(N)C(O)C(C)O1 (stereo unspecified) | 0.447 µM (active)
72 | OC(CNC1CCCCC1)c1ccccc1 (stereo unspecified) | inactive
73 | CCN(CC)c1ccc(/C=N/Nc2nc(C)cc(C)n2)c(O)c1 | 6.51 µM (active)
74 | CCCN(CC1CC1)C(=O)COC(=O)c1ccc(C)cc1O | inactive
75 | CCCC(O)(c1ccccc1)C(c1ccccc1)c1ccccn1 (stereo unspecified) | inactive
76 | CC1=C(C(=O)NC2CC(C)(C)Cc3c2cnn3-c2ccc(C)cc2)OCCO1 (stereo unspecified) | inactive
77 | Cc1ccc(NC(=O)CCCNC(=O)c2ccc(Cl)cc2)cc1S(=O)(=O)N1CCCCC1 | inactive
78 | CCc1ccc(NC(=O)C(=O)NNC(=O)c2cccs2)cc1 | inactive
79 | COc1ccccc1NC(=O)N(O)C1(C#N)CCCCC1 | inactive
80 | COc1cc(C(=O)Nn2c(CC(C)C)nc3ccccc3c2=O)cc(OC)c1OC | inactive
81 | Cc1nn(Cc2ccccc2)c(C)c1NS(=O)(=O)c1ccccc1 | inactive
82 | CCc1ccc(NC(=O)CN2C(=O)C(c3ccccc3)=NC23CCCCCC3)cc1 | inactive
83 | Cc1ccccc1CN1CCNC(=O)C1CC(=O)NCCC1=CCCCC1 (stereo unspecified) | inactive
84 | CCOc1ccc(CN2CCN(Cc3ccc4cc(F)ccc4n3)CC2CCO)cc1 (stereo unspecified) | 10 µM (active)
85 | COc1ccc2nc(Nc3nc4cc5c(cc4s3)OCCO5)sc2c1 | inactive
86 | Cc1ccc(C)c(NC(=O)C2Cc3ccccc3CN2C(=O)OCc2ccccc2)c1 (stereo unspecified) | 2.51 µM (active)
87 | CCc1c(Nc2ccccc2Cl)nc(N)[nH]c1=O | inactive
88 | CC(=O)Nc1ccc(S(=O)(=O)NNC(=O)CCc2ccccc2)cc1 | inactive

Row | SMILES | Potency
89 | Cc1ccc(NNC(=O)c2cccs2)cc1Cl | 6.31 µM (active)
90 | CCN1CCc2c(C#N)c(NCc3ccccc3)nc(NCCO)c2C1 | inactive
91 | O=C1CN(C(=O)COc2c(Cl)cccc2Cl)c2ccccc2N1 | inactive
92 | CCCOc1ccc(Cn2ccnc2)cc1[N+](=O)[O-] | inactive
93 | Cn1c(=O)c2c(O)c(C=NCC3CCCCC3)c(=O)n(C)c2n(C)c1=O | inactive
94 | COc1ccc(NC(=O)NC(C)c2c(-n3cccc3)sc(C)c2C)cc1OC (stereo unspecified) | inactive
95 | Cc1c(C(=O)N2CCOCC2)[nH]c2ccc(OCc3ccccc3)cc12 | inactive
96 | O=C(Nc1cccc(Cl)c1N1CCOCC1)c1cccnc1 | inactive
97 | CN(C)c1ccc(CNC2C3CC4CC(C3)CC2C4)cc1 (stereo unspecified) | 14.6 µM (active)
98 | O=C(Oc1cccc(C(=S)N2CCOCC2)c1)c1cccc(Cl)c1 | inactive
99 | CCOc1cccc(NC(=O)Cn2nc(-c3ccc4c(c3)OCCO4)ccc2=O)c1 | inactive
100 | COc1cc(NC(=O)CSc2ccc(-c3cccnc3)nn2)cc(OC)c1 | inactive
101 | CC(NS(=O)(=O)c1ccc(OCC(=O)N2CCCC2)cc1)c1ccccc1 (stereo unspecified) | inactive
102 | COCCOC(=O)C1=C(C)OC(N)=C(C#N)[C@H]1c1ccco1 | inactive
103 | Cc1cccc(N=C2NN=C(c3c[nH]c4ccccc34)CS2)c1 | inactive
104 | Cc1ccc(-c2nn(-c3ccccc3)cc2/C=N/NC(=O)c2ccc3c(c2)OCO3)cc1 | inactive
105 | CCOC(=O)c1sc2nc(CSCC(=O)OCc3ccc(C(=O)OC)o3)[nH]c(=O)c2c1C | inactive
106 | O=C(Nc1cccc(S(=O)(=O)NC2=NCCC2)c1)c1ccc(F)cc1F | inactive
